Assay [1] can be described thus: qHTS assay to identify small molecule antagonists of the peroxisome proliferator-activated receptor delta (PPARd) signaling pathway - cell viability counter screen (AID 743213). Note: nearly all actives have a fitted effect of over 50% in size. Note: potency is the fitted concentration of half-maximal effect. The essentials:
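Same-well viability: cells pre-incubated 5 h, dosed with compound plus 300 nM L165041, kept 17 h at 37 C, FRET substrate 2 h RT, then CellTiter-Glo 30 min RT and luminescence.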
For orientation: Quantitative high-throughput screening tests each substance at several concentrations.

A short description of assay [2]: qHTS assay to identify small molecule agonists of the farnesoid-X-receptor (FXR) signaling pathway - cell viability counter screen (AID 743218). Note: potency is the fitted concentration of half-maximal effect; nearly all actives have a fitted effect of over 45% in size. The gist of the method:
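Cells were seeded, left 5 h at 37 C and 5% CO2, then dosed with compound in DMSO for 16 h. After the beta-lactamase FRET read, CellTiter-Glo was added and luminescence measured 30 min later.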

A short description of assay [3]: qHTS assay to identify small molecule antagonists of the farnesoid-X-receptor (FXR) signaling pathway - cell viability counter screen (AID 743221; active = well fitted cell-killing curve with a large enough effect in the repeat runs, not every such curve was filed as active; note: nearly all actives have a fitted effect of over 50% in size; note: potency is the fitted concentration of half-maximal effect). The essentials: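 HEK 293T FXR-bla cells, 5 h pre-incubation; compound + CDCA 50 uM final, 16 h, 37 C; beta-lactamase FRET read first, then CellTiter-Glo luminescence, 30 min RT.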
In assay [4] the target is Vitamin D3 receptor (Homo sapiens) (UniProt P11473). In words: qHTS assay to identify small molecule antagonists of the vitamin D receptor (VDR) signaling pathway (AID 743223; active = well fitted inhibition curve with a large enough effect in the signal ratio in the repeat runs, not every such curve was filed as active; the % refers to the signal ratio; note: potency is the fitted concentration of half-maximal effect). The essentials:
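Beta-lactamase reporter read-out: FRET substrate fluorescence after 2 h at room temperature, following 16 h exposure of VDR-bla cells to test compound plus 3 nM (final) 1alpha,25-dihydroxyvitamin D3 agonist at 37C.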

The nature of assay [5]: qHTS assay to identify small molecule agonists of the vitamin D receptor (VDR) signaling pathway - cell viability counter screen (AID 743224). Note: nearly all actives have a fitted effect of over 50% in size. Note: potency is the fitted concentration of half-maximal effect. The gist of the method: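 Cells: VDR-bla, 2,000/well, settled 4 h. Treatment: compounds in DMSO, 16 h, 37C/5% CO2. Readout: CellTiter-Glo luminescence after 30 min RT.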
Assay [6] in a line: qHTS assay to identify small molecule antagonists of the vitamin D receptor (VDR) signaling pathway - cell viability counter screen (AID 743225). Note: nearly all actives have a fitted effect of over 50% in size. Note: potency is the fitted concentration of half-maximal effect. The gist of the method: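 Viability counter screen run in the same wells as the beta-lactamase reporter assay: HEK 293T VDR-UAS-bla cells, 16 h compound exposure at 37C with 3 nM (final) 1-alpha,25-dihydroxyvitamin D3. CellTiter-Glo luminescence, 30 min, room temperature.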

Assay [7] can be described thus: qHTS assay to identify small molecule agonists of the NFkB signaling pathway - cell viability counter screen (AID 1159515; calls by dose curve; note: nearly all actives have a fitted effect of over 55% in size; note: potency is the fitted concentration of half-maximal effect). The gist of the method:
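Cells are seeded (2,000 NFkB-bla ME-180 per well), rested overnight, and dosed with DMSO-dissolved compounds for 5 hr at 37 C. Viability is then read by CellTiter-Glo luminescence after 30 min at room temperature.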

Assay [8] in a line: qHTS assay to identify small molecule agonists of the endoplasmic reticulum stress response signaling pathway - cell viability counter screen (AID 1159517; calls by dose curve; note: nearly all actives have a fitted effect of over 50% in size; note: potency is the fitted concentration of half-maximal effect). The essentials:
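Steps: seed 1,500 ESRE-bla HeLa cells per well; incubate overnight at 37 C, 5% CO2; add compounds in DMSO for 5 hr; run FRET substrate 2 hr RT; add CellTiter-Glo, wait 30 min, read luminescence.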

A short description of assay [9]: qHTS assay to identify small molecule antagonists of the retinoid-related orphan receptor gamma (ROR-gamma) signaling pathway - cell viability counter screen (AID 1159520). Note: nearly all actives have a fitted effect of over 50% in size. Note: potency is the fitted concentration of half-maximal effect. The gist of the method: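 Tet-on ROR gamma CHO cells were given compounds for 2 hr, then doxycycline hyclate at 1 uM final, and incubated 16 hr at 37 C. Viability was measured as ATP content by CellTiter-Glo luminescence.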

The target of assay [10] is Nuclear receptor ROR-gamma (Homo sapiens) (UniProt P51449). In words: qHTS assay to identify small molecule antagonists of the retinoid-related orphan receptor gamma (ROR-gamma) signaling pathway (AID 1159521; note: nearly all actives have a fitted effect of over 50% in size; note: potency is the fitted concentration of half-maximal effect). The essentials: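 Luminescence readout (ONE-Glo, 30 min RT) after 16 h doxycycline induction; loss of signal scored as antagonism. CHO cells with TET-inducible RORγ and RORE-LUC reporter; compounds added 2 h before 1 uM final doxycycline.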

The nature of assay [11]: qHTS assay to identify small molecule agonists of the AP-1 signaling pathway - cell viability counter screen (AID 1159525; calls by dose curve; note: nearly all actives have a fitted effect of over 55% in size; note: potency is the fitted concentration of half-maximal effect). The gist of the method:
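Same-well cytotoxicity counter screen of the Tox21 10K library in ME-180 cells. The readout is ATP-dependent luminescence after 5 h compound treatment. Data are normalised to DMSO and tetra n-octyl ammonium bromide controls.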

Assay [12] has as its target Peroxisome proliferator-activated receptor delta (Homo sapiens) (UniProt Q03181). In words: qHTS assay to identify small molecule agonists of the peroxisome proliferator-activated receptor delta (PPARd) signaling pathway (AID 743212; calls by dose curve). The essentials: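 Read-out: beta-lactamase FRET fluorescence after 2 h room-temperature incubation with LiveBLAzer B/G substrate. Cells were HEK293H carrying a UAS-bla reporter for PPARd, treated at 37 C with DMSO-dissolved compounds.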

The target is the same in assay [13]. In words: qHTS assay to identify small molecule antagonists of the peroxisome proliferator-activated receptor delta (PPARd) signaling pathway (AID 743215; active = well fitted inhibition curve with a large enough effect in the signal ratio in the repeat runs, not every such curve was filed as active; the % refers to the signal ratio;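 note: cells stimulated with agonist L165041 at 300 nM final during compound exposure; series mostly up to about 62 µM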). The gist of the method: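 Cells: HEK293H with a UAS-driven beta-lactamase reporter responsive to PPARd. Compounds were co-added with L165041 (300 nM, final) and incubated 17 h at 37 C before a 2 h room-temperature FRET substrate step and fluorescence reading.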

Assay [14] concerns the target Vitamin D3 receptor (Homo sapiens) (UniProt P11473). In words: qHTS assay to identify small molecule agonists of the vitamin D receptor (VDR) signaling pathway (AID 743222; calls by dose curve). The gist of the method: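 Cells carrying a VDR-driven beta-lactamase reporter are seeded at 2,000 per well and rested 4 h. Compounds in DMSO are added for 16 h at 37C, and FRET substrate fluorescence is measured after 2 h at room temperature.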

The target in assay [15] is Bile acid receptor (Homo sapiens) (UniProt Q96RI1). The assay can be described thus: qHTS assay to identify small molecule antagonists of the farnesoid-X-receptor (FXR) signaling pathway (AID 743217; active = well fitted inhibition curve with a large enough effect in the signal ratio in the repeat runs, not every such curve was filed as active; the % refers to the signal ratio). The essentials:
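Cells carrying a UAS-driven beta-lactamase reporter (GeneBLAzer FXR-UAS-bla HEK 293T) were plated and rested 5 h at 37 °C. Compounds in DMSO were added alongside chenodeoxycholic acid agonist at 50 uM final and left 16 h at 37 °C before FRET substrate readout.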

Assay [16] shares this target. The assay can be described thus: qHTS assay to identify small molecule agonists of the farnesoid-X-receptor (FXR) signaling pathway (AID 743220; active = well fitted activation curve with a large enough effect in the signal ratio in the repeat runs, not every such curve was filed as active; the % refers to the signal ratio). The essentials: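 FXR-UAS-bla HEK 293T cells carrying a UAS-driven beta-lactamase reporter were plated for 5 h at 37C/5% CO2, then exposed to DMSO-dissolved Tox21 10K compounds for 16 h at 37C. A LiveBLAzer B/G FRET substrate was loaded for 2 h at room temperature before fluorescence reading.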

The target of assay [17] is Retinoic acid receptor RXR-alpha (Homo sapiens) (UniProt P19793). The assay can be described thus: qHTS assay to identify small molecule agonists of the RXR signaling pathway (AID 1159527; calls by dose curve; note: nearly all actives have a fitted effect of over 35% in size). The essentials: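 Agonist mode; 9-cis retinoic acid positive control. HEK 293T UAS-bla reporter cells, 2% charcoal-stripped FBS, 16 hr compound exposure at 37 C/5% CO2. LiveBLAzer B/G FRET substrate 2 hr RT; ex 405, em 460/530 nm.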

The nature of assay [18]: qHTS assay to identify small molecule agonists of the RXR signaling pathway - cell viability counter screen (AID 1159529). Note: nearly all actives have a fitted effect of over 50% in size. Note: potency is the fitted concentration of half-maximal effect. The gist of the method:
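Luminescence from CellTiter-Glo (30 min, RT) measured viability in the same wells as the beta-lactamase reporter readout. Cells: GeneBLAzer RXR-alpha HEK 293T, 2% charcoal-stripped FBS. Compound exposure 16 hr, 37 C.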

Records with an inconclusive call do not appear. Active and inactive are the calls of the source. Unless noted, calls come from the whole dose curve; as a rule, active = well fitted curve in the direction sought with a large enough effect in the repeat runs; inconclusive = weak or mixed curves; inactive = no such curve, though single readings can be large; an effect the other way counts as inactive or inconclusive.

Chain of Vitamin D3 receptor (Homo sapiens) (P11473 whole entry, looked up): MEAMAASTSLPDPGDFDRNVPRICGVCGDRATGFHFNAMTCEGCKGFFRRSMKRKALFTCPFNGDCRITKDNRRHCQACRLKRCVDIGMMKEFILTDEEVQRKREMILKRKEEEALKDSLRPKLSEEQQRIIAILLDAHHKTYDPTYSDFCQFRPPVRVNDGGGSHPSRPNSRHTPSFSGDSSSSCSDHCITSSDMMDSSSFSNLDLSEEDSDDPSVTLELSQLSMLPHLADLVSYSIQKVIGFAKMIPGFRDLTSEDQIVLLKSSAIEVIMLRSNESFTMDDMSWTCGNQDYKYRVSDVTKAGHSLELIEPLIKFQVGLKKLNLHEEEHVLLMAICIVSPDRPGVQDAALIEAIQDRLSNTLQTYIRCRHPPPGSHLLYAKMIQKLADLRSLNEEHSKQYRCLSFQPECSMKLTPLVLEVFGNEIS
Chain of Peroxisome proliferator-activated receptor delta (Homo sapiens) (Q03181 whole entry, looked up): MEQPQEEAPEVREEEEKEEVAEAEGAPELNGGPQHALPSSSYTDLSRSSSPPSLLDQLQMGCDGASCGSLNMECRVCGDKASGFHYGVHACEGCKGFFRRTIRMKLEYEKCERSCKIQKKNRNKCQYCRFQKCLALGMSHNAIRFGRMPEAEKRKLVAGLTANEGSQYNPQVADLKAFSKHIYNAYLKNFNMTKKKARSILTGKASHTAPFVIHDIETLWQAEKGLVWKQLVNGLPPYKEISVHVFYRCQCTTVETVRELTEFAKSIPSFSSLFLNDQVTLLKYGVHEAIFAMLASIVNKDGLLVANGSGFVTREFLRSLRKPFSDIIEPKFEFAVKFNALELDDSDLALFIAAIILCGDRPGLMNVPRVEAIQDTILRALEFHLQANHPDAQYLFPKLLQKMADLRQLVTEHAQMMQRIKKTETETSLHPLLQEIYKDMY
Chain of Bile acid receptor (Homo sapiens) (Q96RI1 whole entry, looked up): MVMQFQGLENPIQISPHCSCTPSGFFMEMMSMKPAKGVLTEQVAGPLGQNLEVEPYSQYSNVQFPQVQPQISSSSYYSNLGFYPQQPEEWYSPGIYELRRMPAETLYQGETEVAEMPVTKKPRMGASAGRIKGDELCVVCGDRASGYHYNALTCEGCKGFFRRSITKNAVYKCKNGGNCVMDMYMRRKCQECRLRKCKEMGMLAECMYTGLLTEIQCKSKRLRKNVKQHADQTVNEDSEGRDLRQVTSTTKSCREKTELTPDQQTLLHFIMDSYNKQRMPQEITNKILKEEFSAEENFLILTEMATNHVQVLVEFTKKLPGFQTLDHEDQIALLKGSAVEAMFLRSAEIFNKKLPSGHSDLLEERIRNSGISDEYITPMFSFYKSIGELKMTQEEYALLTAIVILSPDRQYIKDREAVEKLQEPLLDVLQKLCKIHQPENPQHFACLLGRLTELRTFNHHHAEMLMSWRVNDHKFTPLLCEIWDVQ
Chain of Retinoic acid receptor RXR-alpha (Homo sapiens) (P19793 whole entry, looked up): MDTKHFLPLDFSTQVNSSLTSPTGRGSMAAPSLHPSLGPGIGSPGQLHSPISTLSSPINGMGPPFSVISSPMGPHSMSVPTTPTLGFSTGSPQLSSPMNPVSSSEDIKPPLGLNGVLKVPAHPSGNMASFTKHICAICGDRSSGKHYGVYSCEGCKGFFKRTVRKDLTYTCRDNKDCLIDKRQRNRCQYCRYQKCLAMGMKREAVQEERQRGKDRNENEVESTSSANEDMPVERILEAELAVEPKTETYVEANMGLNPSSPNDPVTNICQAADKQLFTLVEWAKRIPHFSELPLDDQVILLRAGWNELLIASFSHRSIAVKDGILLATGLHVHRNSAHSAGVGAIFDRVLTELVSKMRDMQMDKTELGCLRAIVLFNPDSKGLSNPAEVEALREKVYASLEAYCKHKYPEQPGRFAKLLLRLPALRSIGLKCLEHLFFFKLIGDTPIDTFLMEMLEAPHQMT

On to `CCCCCCCC[P+](CCCCCCCC)(CCCCCCCC)CCCCCCCC`, for which the Potency in assay [1] was 7.71 µM (active); in assay [2], 8.65 µM (active); in assay [3], 17.3 µM (active); in [4], 19.4 µM (active); in assay [5], 3.45 µM (active); in assay [6], 13.7 µM (active). Further, the Potency is 5.46 µM (active) in [7]; 13.7 µM (active) in assay [8]; 6.82 µM (active) in assay [9]; 1.71 µM (active) in assay [10]; 12.2 µM (active) in [11].

Regarding `CCCCCCCCCCCCCC[P+](CCCC)(CCCC)CCCC` (tested in a mixture with another compound), the Potency entry in [12], in [13], in assay [14], in [5] and in assay [6] was “inactive” in each case. Moreover, the Potency in assay [2] was 17.5 µM (active); in assay [3] it was 22 µM (active); in assay [7], 22 µM (active); in assay [8], 22 µM (active); in assay [9], 15.4 µM (active); in assay [10], 4.89 µM (active). In addition, in [11], the Potency is 12.4 µM (active).

`CCCC(C)c1ccccc1O` (stereo unspecified): the Potency entry in assay [12], in assay [1], in [13], in assay [15], in assay [16] and in [3] was “inactive” each time. In addition, the Potency result in [14], in assay [4], in assay [5], in assay [7], in assay [8] and in assay [9] was “inactive” in each case. Moreover, the Potency entry in [10] and in assay [17] was “inactive” in each case.

For the compound `CC(C)(C)CC(C)(C)c1ccc(O)c(Cc2ccc(Cl)cc2Cl)c1`, the Potency in [1] is 26.6 µM (active); in assay [3] it was 33.5 µM (active); in [5], 23.7 µM (active); in [6], 15.1 µM (active); in assay [7], 16.9 µM (active); in [8], 21.3 µM (active). Further, the Potency in assay [9] was 23.7 µM (active); in assay [10] it was 18.8 µM (active); in [11], 15.1 µM (active); in assay [18], 7.56 µM (active).

For `CCC1OCC(COc2ccc(Oc3ccccc3)cc2)O1` (stereo unspecified), the Potency result in assay [3], in assay [14], in assay [7], in [8], in [9] and in assay [10] was “inactive” throughout. Besides, in assay [11], the Potency result was “inactive”. The Potency in assay [5] was 49 µM (active).

In the case of `CN(C)c1ccc(C2(c3ccc(N(C)C)cc3)OC(=O)c3cc(N(C)C)ccc32)cc1`, the Potency result in assay [1], in assay [3], in [4], in [5], in assay [6] and in [7] was “inactive” throughout. Besides, the Potency result in [8], in [9], in assay [10], in assay [11] and in assay [18] was “inactive” in each case.

`N=C1N=C(N)c2cc3ccccc3cc21`: the Potency in assay [2] is 44.8 µM (active); in assay [3], 54.9 µM (active); in assay [5], 49 µM (active); in assay [7], 49 µM (active); in assay [8], 8.71 µM (active); in assay [9] it was 30.6 µM (active). In addition, the Potency in assay [10] is 30.6 µM (active); in assay [11], 49 µM (active); in [18] it was 49 µM (active).

In the case of `CCCC(c1cc(C(C)(C)C)c(O)cc1C)c1cc(C(C)(C)C)c(O)cc1C`, the Potency in [1] was 19.7 µM (active); in [2] it was 12.5 µM (active); in assay [3] it was 19.7 µM (active); in [5], 7.86 µM (active); in assay [6] it was 14 µM (active); in [7], 11.1 µM (active). Besides, the Potency in assay [8] was 22.1 µM (active); in assay [9], 15.5 µM (active); in assay [10], 13.9 µM (active); in [11], 7 µM (active).

In the case of `CCCC/C=C/CCCCO`, the Potency entry in assay [1], in assay [3], in [14], in [5], in [6] and in assay [7] was “inactive” throughout. Besides, the Potency result in assay [8], in [9], in [10], in assay [11] and in assay [18] was “inactive” throughout.

(Values after PubChem BioAssay (Tox21).)
